Measurements from the supplement of paper PMC10849652.
The full data set covers some 7,900 targets. This sample favours those with a hit. About 0.6% of all pairs of compound and target were hits. Unmarked numbers belong to inactive results.

Columns and labels:
Experiment in all cases: log2 fold change, soluble protein after heating vs DMSO (PISA); higher = thermal stabilisation; K562 cells, 10 uM, 30 min; active = over 0.2 and 3.5 SD of the protein, either way, in both replicates (recomputed)
[1] = compound: NC(=O)Nc1cc(-c2cccc(F)c2)sc1C(=O)N[C@H]1CCCNC1
Outline: (§1)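 Values are thermal stability changes relative to control samples and are taken from duplicates. They are stated as log2 fold changes. Before quantification by TMTpro 16plex LC-MS/MS with equalised channel sums, K562 cells at 2×10^6 cells/mL were treated with 10 μM compound for 30 min, heated in aliquots for 3 min across 48°C-58°C, pooled, extracted in PBS with 0.5% NP-40 at 4°C, and centrifuged at 21,000xg for 90 min to give the soluble supernatant.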

[2] = compound: NCC(=O)Nc1ccc(-n2nc(C(F)(F)F)cc2-c2ccc3c(ccc4ccccc43)c2)cc1
Outline: as §1

[3] = compound: Nc1ccccc1NC(=O)c1ccc(CNC(=O)OCc2cccnc2)cc1 [entinostat]
Outline: as §1

[4] = compound: O=C(CCCCCCNC(=O)c1cnc(N(c2ccccc2)c2ccccc2Cl)nc1)NO [citarinostat]
Outline: as §1

[5] = compound: O=C1NC(=O)C(c2cnc3ccccn23)=C1c1cn2c3c(cc(F)cc13)CN(C(=O)N1CCCCC1)CC2
Outline: as §1

[6] = compound: c1cc(OCCN2CCCCC2)cc(-c2n[nH]c3ccc(-c4nnc[nH]4)cc23)c1
Outline: as §1

[7] = compound: c1cn2cc(-c3ccc4cn[nH]c4c3)nc(Nc3ccc(N4CCOCC4)cc3)c2n1 [entospletinib]
Outline: as §1

[8] = compound: NC1(c2ccc(-c3nc4ccn5c(=O)[nH]nc5c4cc3-c3ccccc3)cc2)CCC1
Outline: as §1

[9] = compound: O=C(CCCCCCC(=O)Nc1ccccc1)NO [vorinostat]
Outline: as §1

[10] = compound: O=C(O)c1ccc2c(c1)nc(Nc1cccc(Cl)c1)c1ccncc12 [silmitasertib]
Outline: as §1

[11] = compound: NC(=O)c1cnc(N[C@@H]2CCCC[C@@H]2N)nc1Nc1cccc(-n2nccn2)c1
Outline: as §1

UniProt Q9P244, sequence (Q9P244 whole entry, looked up): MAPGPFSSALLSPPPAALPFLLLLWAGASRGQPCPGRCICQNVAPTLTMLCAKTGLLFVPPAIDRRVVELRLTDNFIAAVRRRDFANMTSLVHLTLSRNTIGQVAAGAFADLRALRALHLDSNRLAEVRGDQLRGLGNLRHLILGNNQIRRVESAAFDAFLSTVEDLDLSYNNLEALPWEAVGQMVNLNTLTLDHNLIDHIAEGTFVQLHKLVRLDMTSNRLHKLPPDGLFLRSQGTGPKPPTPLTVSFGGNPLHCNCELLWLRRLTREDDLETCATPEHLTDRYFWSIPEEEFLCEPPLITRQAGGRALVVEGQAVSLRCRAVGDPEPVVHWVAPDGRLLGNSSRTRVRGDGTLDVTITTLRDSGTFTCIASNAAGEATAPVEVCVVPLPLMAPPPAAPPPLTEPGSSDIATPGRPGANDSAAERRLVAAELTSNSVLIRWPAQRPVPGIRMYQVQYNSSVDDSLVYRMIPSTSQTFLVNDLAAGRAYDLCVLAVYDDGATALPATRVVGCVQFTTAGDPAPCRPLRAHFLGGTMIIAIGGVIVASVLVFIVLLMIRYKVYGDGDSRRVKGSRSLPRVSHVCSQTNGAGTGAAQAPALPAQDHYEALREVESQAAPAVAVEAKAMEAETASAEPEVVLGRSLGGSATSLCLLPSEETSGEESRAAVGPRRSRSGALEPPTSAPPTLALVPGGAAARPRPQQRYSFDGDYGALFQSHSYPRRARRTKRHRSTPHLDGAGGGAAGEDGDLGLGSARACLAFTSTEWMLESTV
UniProt P43361, sequence (P43361 whole entry, looked up): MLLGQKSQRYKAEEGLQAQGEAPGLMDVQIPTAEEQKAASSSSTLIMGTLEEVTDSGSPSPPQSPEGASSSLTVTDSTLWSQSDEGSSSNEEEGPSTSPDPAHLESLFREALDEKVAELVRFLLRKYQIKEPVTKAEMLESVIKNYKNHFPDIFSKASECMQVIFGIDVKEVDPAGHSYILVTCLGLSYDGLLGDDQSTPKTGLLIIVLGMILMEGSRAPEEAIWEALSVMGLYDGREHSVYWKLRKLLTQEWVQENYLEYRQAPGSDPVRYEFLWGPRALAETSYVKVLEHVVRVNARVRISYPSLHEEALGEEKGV
UniProt Q6NUT3, sequence (Q6NUT3 whole entry, looked up): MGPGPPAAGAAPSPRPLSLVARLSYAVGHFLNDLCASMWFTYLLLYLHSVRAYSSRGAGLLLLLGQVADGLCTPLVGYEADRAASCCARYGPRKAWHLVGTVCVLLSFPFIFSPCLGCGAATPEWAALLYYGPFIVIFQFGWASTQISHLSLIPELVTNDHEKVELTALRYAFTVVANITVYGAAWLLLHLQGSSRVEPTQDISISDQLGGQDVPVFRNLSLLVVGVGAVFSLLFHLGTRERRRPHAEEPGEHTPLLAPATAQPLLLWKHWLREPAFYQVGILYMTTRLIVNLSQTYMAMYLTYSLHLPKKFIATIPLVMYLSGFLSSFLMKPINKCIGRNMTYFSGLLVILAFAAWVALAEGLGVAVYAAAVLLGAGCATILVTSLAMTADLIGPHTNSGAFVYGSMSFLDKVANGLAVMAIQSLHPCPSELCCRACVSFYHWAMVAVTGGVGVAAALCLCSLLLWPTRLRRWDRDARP
UniProt Q86UD3, sequence (Q86UD3 whole entry, looked up): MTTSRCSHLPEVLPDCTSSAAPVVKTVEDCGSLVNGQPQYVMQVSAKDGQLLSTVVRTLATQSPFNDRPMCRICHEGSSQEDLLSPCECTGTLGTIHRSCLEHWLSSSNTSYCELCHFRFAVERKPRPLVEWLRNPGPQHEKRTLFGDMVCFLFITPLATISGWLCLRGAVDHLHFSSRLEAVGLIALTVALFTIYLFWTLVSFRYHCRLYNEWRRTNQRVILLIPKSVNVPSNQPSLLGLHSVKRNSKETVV
UniProt P13473, sequence (P13473 whole entry, looked up): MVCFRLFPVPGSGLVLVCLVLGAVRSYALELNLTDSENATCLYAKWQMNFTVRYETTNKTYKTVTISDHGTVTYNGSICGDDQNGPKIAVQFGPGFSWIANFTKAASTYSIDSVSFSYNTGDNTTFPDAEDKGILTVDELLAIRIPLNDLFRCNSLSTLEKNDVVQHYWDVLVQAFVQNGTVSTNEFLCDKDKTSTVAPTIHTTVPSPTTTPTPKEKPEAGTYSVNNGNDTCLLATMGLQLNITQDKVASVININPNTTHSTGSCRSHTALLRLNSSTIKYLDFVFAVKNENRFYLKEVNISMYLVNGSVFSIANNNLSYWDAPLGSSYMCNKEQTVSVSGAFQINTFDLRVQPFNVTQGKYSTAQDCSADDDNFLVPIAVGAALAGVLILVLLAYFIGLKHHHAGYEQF
UniProt Q9NQR1, sequence (Q9NQR1 whole entry, looked up): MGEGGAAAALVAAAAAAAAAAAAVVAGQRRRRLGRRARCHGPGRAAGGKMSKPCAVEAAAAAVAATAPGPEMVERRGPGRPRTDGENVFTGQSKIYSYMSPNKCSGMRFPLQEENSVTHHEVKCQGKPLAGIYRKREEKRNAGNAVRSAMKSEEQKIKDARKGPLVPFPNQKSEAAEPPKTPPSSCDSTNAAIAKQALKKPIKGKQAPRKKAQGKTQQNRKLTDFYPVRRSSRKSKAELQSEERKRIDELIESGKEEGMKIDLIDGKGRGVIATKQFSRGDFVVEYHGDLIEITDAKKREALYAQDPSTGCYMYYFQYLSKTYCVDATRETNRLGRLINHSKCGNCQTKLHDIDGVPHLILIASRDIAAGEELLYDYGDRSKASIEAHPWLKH
UniProt Q7L590, sequence (Q7L590 whole entry, looked up): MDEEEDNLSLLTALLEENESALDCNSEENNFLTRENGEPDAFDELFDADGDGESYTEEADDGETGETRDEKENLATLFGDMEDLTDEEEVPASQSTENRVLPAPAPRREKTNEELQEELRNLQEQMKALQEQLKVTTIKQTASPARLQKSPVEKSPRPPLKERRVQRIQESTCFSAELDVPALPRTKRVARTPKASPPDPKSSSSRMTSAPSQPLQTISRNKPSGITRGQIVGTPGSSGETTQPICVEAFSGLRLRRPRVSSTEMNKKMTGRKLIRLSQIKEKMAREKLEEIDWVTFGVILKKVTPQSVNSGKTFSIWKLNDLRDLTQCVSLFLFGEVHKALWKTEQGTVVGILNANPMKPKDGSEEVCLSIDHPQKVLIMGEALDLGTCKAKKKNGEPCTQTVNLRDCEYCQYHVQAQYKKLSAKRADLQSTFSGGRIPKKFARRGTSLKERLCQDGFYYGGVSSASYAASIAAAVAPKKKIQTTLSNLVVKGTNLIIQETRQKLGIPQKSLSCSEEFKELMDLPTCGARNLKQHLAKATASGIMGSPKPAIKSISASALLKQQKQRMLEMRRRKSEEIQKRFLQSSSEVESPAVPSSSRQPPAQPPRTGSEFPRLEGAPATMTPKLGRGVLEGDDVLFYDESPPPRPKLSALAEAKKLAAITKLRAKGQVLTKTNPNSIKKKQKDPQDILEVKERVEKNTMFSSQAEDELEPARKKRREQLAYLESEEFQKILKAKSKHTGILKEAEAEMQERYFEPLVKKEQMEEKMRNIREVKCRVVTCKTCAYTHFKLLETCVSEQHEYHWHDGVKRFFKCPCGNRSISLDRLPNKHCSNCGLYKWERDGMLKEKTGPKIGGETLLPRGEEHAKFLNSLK
UniProt Q9NX70, sequence (Q9NX70 whole entry, looked up): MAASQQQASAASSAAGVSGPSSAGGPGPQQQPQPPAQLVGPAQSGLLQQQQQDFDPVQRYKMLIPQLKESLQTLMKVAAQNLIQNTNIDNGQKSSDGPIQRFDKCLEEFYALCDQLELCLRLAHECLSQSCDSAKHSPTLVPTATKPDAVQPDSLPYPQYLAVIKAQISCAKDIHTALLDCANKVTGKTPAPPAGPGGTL
UniProt P28300, sequence (P28300 whole entry, looked up): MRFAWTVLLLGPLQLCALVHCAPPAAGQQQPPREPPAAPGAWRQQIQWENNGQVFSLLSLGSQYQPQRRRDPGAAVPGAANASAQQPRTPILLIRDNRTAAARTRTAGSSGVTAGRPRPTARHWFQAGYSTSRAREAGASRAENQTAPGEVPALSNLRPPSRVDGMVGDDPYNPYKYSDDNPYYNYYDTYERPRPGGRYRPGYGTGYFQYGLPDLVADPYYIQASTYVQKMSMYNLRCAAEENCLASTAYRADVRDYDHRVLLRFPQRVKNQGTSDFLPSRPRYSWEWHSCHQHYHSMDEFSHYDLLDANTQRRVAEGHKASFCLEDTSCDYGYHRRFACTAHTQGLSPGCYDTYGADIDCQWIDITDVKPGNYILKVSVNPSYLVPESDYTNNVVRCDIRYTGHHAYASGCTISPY
UniProt P24592, sequence (P24592 whole entry, looked up): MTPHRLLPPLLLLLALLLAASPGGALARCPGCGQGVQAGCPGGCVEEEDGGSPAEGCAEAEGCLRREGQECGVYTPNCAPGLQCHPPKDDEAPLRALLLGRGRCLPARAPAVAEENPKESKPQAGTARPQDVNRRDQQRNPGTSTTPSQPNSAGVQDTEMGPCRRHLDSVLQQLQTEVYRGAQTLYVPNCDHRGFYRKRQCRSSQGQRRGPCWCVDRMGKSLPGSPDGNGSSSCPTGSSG
UniProt Q9Y573, sequence (Q9Y573 whole entry, looked up): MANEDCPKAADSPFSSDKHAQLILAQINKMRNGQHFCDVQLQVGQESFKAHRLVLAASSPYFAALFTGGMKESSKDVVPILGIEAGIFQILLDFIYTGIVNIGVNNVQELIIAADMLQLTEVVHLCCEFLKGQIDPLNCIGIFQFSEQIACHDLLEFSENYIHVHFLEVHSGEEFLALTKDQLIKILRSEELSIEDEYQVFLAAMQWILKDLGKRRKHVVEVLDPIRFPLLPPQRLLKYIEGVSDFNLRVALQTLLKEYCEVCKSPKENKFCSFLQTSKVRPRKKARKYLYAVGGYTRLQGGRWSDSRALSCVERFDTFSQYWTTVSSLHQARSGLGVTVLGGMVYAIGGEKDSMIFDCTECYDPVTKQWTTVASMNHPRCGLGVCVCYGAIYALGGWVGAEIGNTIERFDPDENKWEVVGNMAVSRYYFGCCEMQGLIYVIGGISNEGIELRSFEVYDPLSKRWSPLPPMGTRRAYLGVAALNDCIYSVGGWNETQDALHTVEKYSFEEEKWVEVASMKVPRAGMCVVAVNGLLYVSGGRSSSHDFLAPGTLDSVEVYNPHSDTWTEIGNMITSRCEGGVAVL

LRFN1 (UniProt Q9P244) was tested, and the log2 fold change [1] was -0.14, the log2 fold change [2] was -0.166 and the log2 fold change [3] was 0.133. For the same target, the log2 fold change [4] was -0.06, the log2 fold change [5] was 0.036 and the log2 fold change [6] was 0.716. For the same target, the log2 fold change [7] was -0.031.

Work on MARCHF3 (UniProt Q86UD3) yielded a log2 fold change [1] of 0.169, a log2 fold change [3] of -0.038 and a log2 fold change [4] of -0.133. The log2 fold change [5] was -0.014, the log2 fold change [6] was -0.26 and the log2 fold change [7] was 0.058.

For MCM10 (UniProt Q7L590), the log2 fold change [1] was 0.522 (active), the log2 fold change [8] was 0.002 and the log2 fold change [2] was -0.085. It also gave a log2 fold change [3] of 0.224, a log2 fold change [9] of 0.021 and a log2 fold change [4] of 0.143. For the same target, the log2 fold change [10] was -0.129, the log2 fold change [5] was 0.134 and the log2 fold change [6] was 0.107. It also gave a log2 fold change [7] of -0.04.

In the case of IPP (UniProt Q9Y573), the log2 fold change [11] is reported as 0.047.

For MED29 (UniProt Q9NX70), the log2 fold change [11] was 0.05, the log2 fold change [8] was 0.029 and the log2 fold change [10] was 0.133.

KMT5A (UniProt Q9NQR1) was tested, and the log2 fold change [1] was 0.069, the log2 fold change [3] was -0.258 and the log2 fold change [9] was 0.096.

For IGFBP6 (UniProt P24592), the log2 fold change [11] was -0.079 and the log2 fold change [2] was -0.13.

LOX (UniProt P28300) showed a log2 fold change [8] of -0.086 and a log2 fold change [10] of 0.187.

Work on LAMP2 isoform 2 (UniProt P13473) yielded a log2 fold change [11] of -0.1, a log2 fold change [8] of -0.321 and a log2 fold change [2] of -0.132. The log2 fold change [9] was -0.113, the log2 fold change [4] was 0.061 and the log2 fold change [10] was 0.003. It also gave a log2 fold change [5] of 0.027, a log2 fold change [6] of -0.275 and a log2 fold change [7] of 0.033.

Work on MFSD12 isoform 3 (UniProt Q6NUT3) yielded a log2 fold change [1] of 0.073, a log2 fold change [11] of -0.159 and a log2 fold change [3] of -0.067. It also gave a log2 fold change [9] of 0.11, a log2 fold change [4] of 0.1 and a log2 fold change [6] of -0.162. The log2 fold change [7] was -0.089.

For MAGEA8 (UniProt P43361), the log2 fold change [11] was -0.135, the log2 fold change [2] was 0.034 and the log2 fold change [9] was -0.063. For the same target, the log2 fold change [4] was 0.012, the log2 fold change [6] was -0.008 and the log2 fold change [7] was 0.125.

With LSR (UniProt M0QZL9) the log2 fold change [1] was -0.508, the log2 fold change [2] was -0.095 and the log2 fold change [3] was -0.406. For the same target, the log2 fold change [5] was -0.074.

KIF1B isoform 3 (UniProt O60333) was tested, and the log2 fold change [8] was -0.073, the log2 fold change [2] was -0.389 and the log2 fold change [4] was 0.043. For the same target, the log2 fold change [10] was -0.057, the log2 fold change [6] was -0.55 and the log2 fold change [7] was 0.041.
